# Results from publication PMC11006913.
# Legend:
# Assay in all cases: PBM; 200 nM protein, PBS
# Settings in all cases: dsDNA, one strand shown
# SHOX [1] = target: SHOX (Homo sapiens, UniProt O15266 103-189)
# SHOX [2] = target: SHOX (Homo sapiens, UniProt O15266 103-189, R173C)
# HOXD13 [3] = target: HOXD13 (Homo sapiens, UniProt P35453 263-343, T313R)
# HOXD13 [4] = target: HOXD13 (Homo sapiens, UniProt P35453 263-343)
# HOXD13 [5] = target: HOXD13 (Homo sapiens, UniProt P35453 263-343, T313A)
# HOXD13 (Homo sapiens, UniProt P35453 263-343, T313A), sequence (P35453 263-343 T313A): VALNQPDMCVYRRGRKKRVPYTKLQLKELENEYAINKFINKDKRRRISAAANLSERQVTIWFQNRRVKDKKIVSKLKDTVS
# PITX2 = PITX2 (Homo sapiens, UniProt Q99697 72-157)
# HOXC10 = HOXC10 (Homo sapiens, UniProt Q9NYD6 254-340, K271E)
# HOXC10, sequence (Q9NYD6 254-340 K271E): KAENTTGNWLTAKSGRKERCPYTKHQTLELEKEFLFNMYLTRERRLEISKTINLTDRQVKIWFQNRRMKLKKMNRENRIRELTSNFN
# HOXD13 (Homo sapiens, UniProt P35453 263-343, T313R), sequence (P35453 263-343 T313R): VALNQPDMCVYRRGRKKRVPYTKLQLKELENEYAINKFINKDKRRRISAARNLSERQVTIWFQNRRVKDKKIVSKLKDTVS
# SHOX (Homo sapiens, UniProt O15266 103-189), sequence (O15266 103-189): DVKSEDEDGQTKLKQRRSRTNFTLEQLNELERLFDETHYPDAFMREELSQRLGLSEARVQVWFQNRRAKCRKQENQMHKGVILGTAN
# HOXD13 (Homo sapiens, UniProt P35453 263-343), sequence (P35453 263-343): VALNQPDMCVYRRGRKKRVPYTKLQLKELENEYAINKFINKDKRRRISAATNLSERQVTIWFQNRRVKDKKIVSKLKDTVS
# SHOX (Homo sapiens, UniProt O15266 103-189, R173C), sequence (O15266 103-189 R173C): as the sequence (O15266 103-189) above, with R71C counted along it
sequence,measurement,setting,value
GCCTGCCA,binding signal,SHOX [1],"7.25 upbm affinity estimate (log intensity, higher = more binding, comparable within an allelic series)"
same,binding signal,SHOX [2],"7.26 upbm affinity estimate (log intensity, higher = more binding, comparable within an allelic series)"
CCGGGACG,binding signal,SHOX [1],"7.24 upbm affinity estimate (log intensity, higher = more binding, comparable within an allelic series)"
same,binding signal,SHOX [2],"7.27 upbm affinity estimate (log intensity, higher = more binding, comparable within an allelic series)"
GCCCAAGC,binding signal,SHOX [1],"7.26 upbm affinity estimate (log intensity, higher = more binding, comparable within an allelic series)"
same,binding signal,SHOX [2],"7.23 upbm affinity estimate (log intensity, higher = more binding, comparable within an allelic series)"
AATTAGGC,binding signal,SHOX [1],"11.6 upbm affinity estimate (log intensity, higher = more binding, comparable within an allelic series)"
same,binding signal,SHOX [2],"9.07 upbm affinity estimate (log intensity, higher = more binding, comparable within an allelic series)"
TCGCGCGA,binding signal,SHOX [1],"7.38 upbm affinity estimate (log intensity, higher = more binding, comparable within an allelic series)"
same,binding signal,SHOX [2],"7.28 upbm affinity estimate (log intensity, higher = more binding, comparable within an allelic series)"
CCCTCCTC,binding signal,SHOX [1],"7.26 upbm affinity estimate (log intensity, higher = more binding, comparable within an allelic series)"
same,binding signal,SHOX [2],"7.13 upbm affinity estimate (log intensity, higher = more binding, comparable within an allelic series)"
AGCCACCG,binding signal,SHOX [1],"7.07 upbm affinity estimate (log intensity, higher = more binding, comparable within an allelic series)"
same,binding signal,HOXD13 [3],"9.53 upbm affinity estimate (log intensity, higher = more binding, comparable within an allelic series)"
same,binding signal,SHOX [2],"7.05 upbm affinity estimate (log intensity, higher = more binding, comparable within an allelic series)"
same,binding signal,HOXD13 [4],"9.56 upbm affinity estimate (log intensity, higher = more binding, comparable within an allelic series)"
same,binding signal,HOXD13 [5],"9.66 upbm affinity estimate (log intensity, higher = more binding, comparable within an allelic series)"
AGGGAAAC,binding signal,SHOX [1],"7.15 upbm affinity estimate (log intensity, higher = more binding, comparable within an allelic series)"
same,binding signal,SHOX [2],"7.22 upbm affinity estimate (log intensity, higher = more binding, comparable within an allelic series)"
CCGCGGCC,binding signal,SHOX [1],"7.18 upbm affinity estimate (log intensity, higher = more binding, comparable within an allelic series)"
same,binding signal,SHOX [2],"7.17 upbm affinity estimate (log intensity, higher = more binding, comparable within an allelic series)"
ACCCGGAC,binding signal,SHOX [1],"7.09 upbm affinity estimate (log intensity, higher = more binding, comparable within an allelic series)"
same,binding signal,SHOX [2],"7.17 upbm affinity estimate (log intensity, higher = more binding, comparable within an allelic series)"
AAGGCTCC,binding signal,SHOX [1],"7.08 upbm affinity estimate (log intensity, higher = more binding, comparable within an allelic series)"
same,binding signal,SHOX [2],"7.1 upbm affinity estimate (log intensity, higher = more binding, comparable within an allelic series)"
TATTAGGA,binding signal,SHOX [1],"10.1 upbm affinity estimate (log intensity, higher = more binding, comparable within an allelic series)"
same,binding signal,PITX2,"9.87 upbm affinity estimate (log intensity, higher = more binding, comparable within an allelic series)"
CTCTCCTC,binding signal,SHOX [1],"7.22 upbm affinity estimate (log intensity, higher = more binding, comparable within an allelic series)"
same,binding signal,SHOX [2],"7.21 upbm affinity estimate (log intensity, higher = more binding, comparable within an allelic series)"
CCCAGCGC,binding signal,SHOX [1],"7.21 upbm affinity estimate (log intensity, higher = more binding, comparable within an allelic series)"
same,binding signal,HOXD13 [3],"9.41 upbm affinity estimate (log intensity, higher = more binding, comparable within an allelic series)"
same,binding signal,SHOX [2],"7.13 upbm affinity estimate (log intensity, higher = more binding, comparable within an allelic series)"
same,binding signal,HOXD13 [4],"9.38 upbm affinity estimate (log intensity, higher = more binding, comparable within an allelic series)"
same,binding signal,HOXD13 [5],"9.56 upbm affinity estimate (log intensity, higher = more binding, comparable within an allelic series)"
AGTTTATG,binding signal,SHOX [1],"8.25 upbm affinity estimate (log intensity, higher = more binding, comparable within an allelic series)"
same,binding signal,HOXD13 [3],"10.7 upbm affinity estimate (log intensity, higher = more binding, comparable within an allelic series)"
same,binding signal,HOXD13 [4],"11.9 upbm affinity estimate (log intensity, higher = more binding, comparable within an allelic series)"
same,binding signal,HOXC10,"11.1 upbm affinity estimate (log intensity, higher = more binding, comparable within an allelic series)"
same,binding signal,HOXD13 [5],"11.5 upbm affinity estimate (log intensity, higher = more binding, comparable within an allelic series)"
CGCAGCCG,binding signal,SHOX [1],"7.02 upbm affinity estimate (log intensity, higher = more binding, comparable within an allelic series)"
same,binding signal,SHOX [2],"7.12 upbm affinity estimate (log intensity, higher = more binding, comparable within an allelic series)"
GGCCCAGA,binding signal,SHOX [1],"7.17 upbm affinity estimate (log intensity, higher = more binding, comparable within an allelic series)"
same,binding signal,SHOX [2],"7.12 upbm affinity estimate (log intensity, higher = more binding, comparable within an allelic series)"
GCATGGCC,binding signal,SHOX [1],"7.2 upbm affinity estimate (log intensity, higher = more binding, comparable within an allelic series)"
same,binding signal,SHOX [2],"7.2 upbm affinity estimate (log intensity, higher = more binding, comparable within an allelic series)"
CGGTTGCC,binding signal,SHOX [1],"7.18 upbm affinity estimate (log intensity, higher = more binding, comparable within an allelic series)"
same,binding signal,SHOX [2],"7.25 upbm affinity estimate (log intensity, higher = more binding, comparable within an allelic series)"
GCGGCGGA,binding signal,SHOX [1],"7.1 upbm affinity estimate (log intensity, higher = more binding, comparable within an allelic series)"
same,binding signal,SHOX [2],"7.11 upbm affinity estimate (log intensity, higher = more binding, comparable within an allelic series)"
GCCAGGGA,binding signal,SHOX [1],"7.22 upbm affinity estimate (log intensity, higher = more binding, comparable within an allelic series)"
same,binding signal,SHOX [2],"7.13 upbm affinity estimate (log intensity, higher = more binding, comparable within an allelic series)"
GCCGGGGA,binding signal,SHOX [1],"7.02 upbm affinity estimate (log intensity, higher = more binding, comparable within an allelic series)"
same,binding signal,SHOX [2],"7.11 upbm affinity estimate (log intensity, higher = more binding, comparable within an allelic series)"
AGCTGTCC,binding signal,SHOX [1],"7.1 upbm affinity estimate (log intensity, higher = more binding, comparable within an allelic series)"
same,binding signal,SHOX [2],"7.23 upbm affinity estimate (log intensity, higher = more binding, comparable within an allelic series)"
AGGGCAGC,binding signal,SHOX [1],"6.98 upbm affinity estimate (log intensity, higher = more binding, comparable within an allelic series)"
same,binding signal,HOXD13 [3],"9.54 upbm affinity estimate (log intensity, higher = more binding, comparable within an allelic series)"
same,binding signal,SHOX [2],"7.18 upbm affinity estimate (log intensity, higher = more binding, comparable within an allelic series)"
same,binding signal,HOXD13 [4],"9.49 upbm affinity estimate (log intensity, higher = more binding, comparable within an allelic series)"
same,binding signal,HOXD13 [5],"9.66 upbm affinity estimate (log intensity, higher = more binding, comparable within an allelic series)"
ACCTGAGG,binding signal,SHOX [1],"7.18 upbm affinity estimate (log intensity, higher = more binding, comparable within an allelic series)"
same,binding signal,SHOX [2],"7.27 upbm affinity estimate (log intensity, higher = more binding, comparable within an allelic series)"
CGGGGCCA,binding signal,SHOX [1],"6.97 upbm affinity estimate (log intensity, higher = more binding, comparable within an allelic series)"
same,binding signal,SHOX [2],"7.1 upbm affinity estimate (log intensity, higher = more binding, comparable within an allelic series)"
GCGTTAAA,binding signal,SHOX [1],"8.14 upbm affinity estimate (log intensity, higher = more binding, comparable within an allelic series)"
same,binding signal,SHOX [2],"7.56 upbm affinity estimate (log intensity, higher = more binding, comparable within an allelic series)"
